# PubChem BioAssay (NCI)
# About 83,000 compounds went through this panel and 20% of them were active in at least one assay; those are over-represented in the sample as a whole.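 Note: values are percent growth. 100 is the growth of untreated cells, values between 100 and 0 indicate rising inhibition; between -100 and 0 indicates cell death.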 A number with no mark means an inactive call. Calls of active or inactive are those of the source. Rule for the calls: active = growth percent below 10; inactive = the rest.
# Key:
# Assay in all cases: NCI-60 one-dose screen, 48 h (100 = growth as untreated, 0 = no growth, -100 = all killed)
# DU-145 prostate = details: 10 µM unless noted
# K-562 leukemia = details: 10 µM unless noted
# MALME-3M melanoma = details: 10 µM unless noted
# MDA-MB-231 breast = details: 10 µM unless noted
# RXF 393 renal = details: 10 µM unless noted
# SF-268 CNS = details: 10 µM unless noted
# SF-295 CNS = details: 10 µM unless noted
# SF-539 CNS = details: 10 µM unless noted
# UACC-257 melanoma = details: 10 µM
# M14 melanoma = details: 10 µM unless noted
Compound,growth (DU-145 prostate),growth (K-562 leukemia),growth (MALME-3M melanoma),growth (MDA-MB-231 breast),growth (RXF 393 renal),growth (SF-268 CNS),growth (SF-295 CNS),growth (SF-539 CNS),growth (UACC-257 melanoma),growth (M14 melanoma)
CCCCCCCCCCCCNC(=S)N/N=C/c1ccc(Cl)c(Cl)c1,116%,97.2%,113%,104%,108%,118%,98.3%,94.2%,107%,105%
NS(=O)(=O)c1ccc(CN2C(=O)c3cccc4cccc(c34)C2=O)cc1,105%,96%,112%,94.3%,97.6%,92.4%,110%,88.8%,103%,105%
O=C(CCC(=O)OC1CCCC1)OC1CCCC1,102%,96%,102%,105%,97.6%,99.7%,99.3%,87.8%,85.4%,112%
CN(C)c1ncc(-c2ccc(C(F)(F)F)cc2)c(NC2CCCCCC2)n1,84.9%,28.2%,5.4% (active),83.4%,78.8%,80.8%,32.7%,97.3%,38.1%,44.5%
COc1ccc(-c2nc(-c3ccccc3)c(-c3ccccc3)n2C2CC2)cc1OC1CCCCC1,73.2%,31.4%,76.5%,61.2%,73.7%,56.3%,54.8%,81%,85.1%,76.7%
COc1ccc([N+](=O)[O-])c(/C=C/C(=O)c2ccccn2)c1,28.5%,21%,91%,86.2%,74.1%,89.1%,133%,95.2%,96.9%,104%
NC(=O)NC(=O)/C=C/C(=O)OCCCl,112%,94.4%,95.9%,115%,105%,110%,89.1%,105%,77.4%,113%
CCC(C)NCC(=O)O (stereo not given),115%,96.3%,105%,111%,103%,107%,92.4%,92.7%,112%,99.3%
COc1cccc(/C=C/C(=O)c2sc(Nc3ccc(O)cc3)nc2C)c1,94.9%,79.1%,95%,105%,84.6%,61.2%,104%,74.5%,85%,95.4%
COc1cc(Cn2c(SCC(=O)Nc3cc(OC)c(OC)c(OC)c3)nc3ccccc3c2=O)cc(OC)c1OC,94.6%,97.4%,82.8%,58.2%,61.6%,54.7%,85.9%,66.1%,102%,95%
Cc1ccc2c(c1)C(=O)C(c1c(-c3[nH]c(=O)c4ccc(C)cc4c3O)c(O)c3ccccc3c1O)=NC2=O,-58.7% (active),10.7%,-39.1% (active),-6.31% (active),-10.8% (active),9.4% (active),49.9%,61.1%,63.1%,35.7%
C=C1C(=O)O[C@H]2[C@H](O)[C@@H](C)CCC/C(C)=C/CC[C@@]3(C)O[C@@H]3C[C@@H]12,99.4%,79.2%,72%,77.9%,53.1%,96.1%,89.4%,84.2%,56.9%,92.8%
CCC1CCc2nc3sc(C(=O)Nc4cccc(C)c4)c(N)c3cc2C1 (stereo not given),78.3%,35.8%,47.4%,79.8%,83.9%,77.6%,70.4%,73.1%,56.3%,55.1%
CN(C)c1ccc(-c2ccc(-c3ccc(C(=N)N)cn3)o2)cc1,-65.2% (active),-46.7% (active),-75.5% (active),-84.4% (active),-81% (active),-49.2% (active),-69.7% (active),-87.4% (active),-83.8% (active),-74.4% (active)
CCCCCc1c(C)[nH]c(/C=c2\[nH]/c(=C3/C=c4ccccc4=N3)cc2OC)c1C,5.25% (active),-9.81% (active),-65% (active),-80.5% (active),-46.7% (active),-38.3% (active),-60.2% (active),-67.1% (active),-42.4% (active),-81.6% (active)
COc1ccc(OC)c(C(=O)c2oc3ccc(Br)cc3c2N)c1,16.3%,8.24% (active),35.2%,29.8%,-30.1% (active),47.3%,-35.1% (active),-44.4% (active),49.9%,27.3%
Cn1c(-c2nonc2NC(=O)c2ccc(F)cc2)nc2ccccc21,107%,9.03% (active),123%,129%,109%,109%,98.5%,103%,97.2%,106%
O=C(CN1CCN(c2cc3c(cc2F)c(=O)c(C(=O)O)cn3C2CC2)CC1)Nc1ccc(C(=O)/C=C/c2ccccc2)cc1,43.1%,14.2%,51%,55.1%,41.7%,37%,15.2%,26.2%,61.1%,31.8%
COc1ccc(S(=O)(=O)Nc2cc(/C=C\c3cc(OC)c(OC)c(OC)c3)cc(OC)c2OC)cc1OC,13.9%,15.8%,84.1%,32.3%,-8.93% (active),38.4%,8.39% (active),-18.6% (active),72%,2.52% (active)
COc1cc(/C=C2\C=C(c3ccc(F)cc3)N(Cc3ccccc3)C2=O)cc(OC)c1OC,94.8%,56.1%,90.7%,78.7%,64.5%,77.4%,83.6%,87%,79.3%,76.2%
COc1ccc(/C=C\c2cc(OC)c(OC)c(OC)c2)c(NS(=O)(=O)c2ccc(C(C)(C)C)cc2)c1O,-0.37% (active),13.2%,108%,8.45% (active),22.6%,24.5%,16.9%,2.6% (active),65.7%,14.9%
c1ccc([P+](CCC[P+](c2ccccc2)(c2ccccc2)c2ccccc2)(c2ccccc2)c2ccccc2)cc1,86.7%,23.2%,65.6%,93.7%,104%,69.2%,73.4%,88%,37%,80.9%
COc1cc2c3c(c(=O)oc2cc1OS(=O)(=O)c1ccc(C(F)(F)F)cc1)CCCCC3,82.4%,97.3%,72.1%,68.6%,30.1%,93.4%,81.9%,64.9%,95.6%,83.7%
COc1cc2nc(N3CCC[C@@H](NC4=CC(=O)c5ccccc5C4=O)C3)nc(N)c2cc1OC,-53.8% (active),-47.1% (active),94.8%,-71.2% (active),-76.3% (active),-47.4% (active),-89% (active),-99.9% (active),95.3%,96.3%
Nc1c(C(=O)Nc2cccc(C(F)(F)F)c2)sc2nc3c(cc12)CCCCCC3,20.8%,17%,-20.6% (active),-12.9% (active),-49.1% (active),12.7%,2.51% (active),-86.9% (active),7.85% (active),47.1%
COc1ccc(C(=O)c2cc(OC)c(OC)c(OC)c2)cc1/C=C/C(=O)c1ccc(O)cc1,26.4%,19%,91.6%,35%,35.1%,12.8%,29.9%,0.251% (active),36%,15.8%
COc1ccc(Cn2cc(COc3cc(/C=C/C(=O)c4cc(OC)c(OC)c(OC)c4)ccc3OC)nn2)cc1,88.5%,12%,101%,84.9%,90.3%,94.6%,32.2%,49.2%,96.1%,90.9%
